Data published in PubChem BioAssay (EPA / NIEHS).
Results filed as inconclusive are left out. Activity calls are given as the source filed them. The calls were made as follows, unless noted: active = hit-call score of the fitted dose curve at least 0.9, where 1 is the maximum; inconclusive = response in the unintended direction; inactive = score below 0.9.

Experiments:
[1] = biological target: Cellular tumor antigen p53 (Homo sapiens) (UniProt P04637); assay: TOX21_p53_BLA_p2_ratio: Tox21 HCT-116 p53 Agonism Beta-lactamase Assay, Ratio, Phase 2 (AID 2283592)
Chain of Cellular tumor antigen p53 (Homo sapiens) (P04637 whole entry, looked up): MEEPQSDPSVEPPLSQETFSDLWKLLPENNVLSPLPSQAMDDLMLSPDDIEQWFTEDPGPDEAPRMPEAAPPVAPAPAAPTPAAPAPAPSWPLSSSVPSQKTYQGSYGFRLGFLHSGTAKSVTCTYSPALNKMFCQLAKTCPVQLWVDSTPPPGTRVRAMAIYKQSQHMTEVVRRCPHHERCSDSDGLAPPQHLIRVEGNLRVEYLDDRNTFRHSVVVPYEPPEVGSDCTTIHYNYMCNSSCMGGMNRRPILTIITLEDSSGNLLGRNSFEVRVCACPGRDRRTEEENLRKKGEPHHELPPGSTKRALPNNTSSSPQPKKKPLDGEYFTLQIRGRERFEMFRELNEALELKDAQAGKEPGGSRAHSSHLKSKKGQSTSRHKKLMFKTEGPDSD
Summary of the method: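 An inducible beta-lactamase reporter in HCT116 cells signals p53 pathway activation. After 16 h chemical exposure at 37C, cells load CCF4-AM substrate for 2 h at room temperature; activity is the cleaved/uncleaved emission ratio relative to DMSO.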

[2] = TOX21_p53_BLA_p3_viability: Viability Assessment in the Tox21 HCT-116 p53 Agonism Beta-lactamase Assay, Phase 3 (AID 2283593);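 also: cells exposed to compound for 16 h before reading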
Summary of the method: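 Cellular ATP was quantified by CellTiter-Glo luminescence, read after 30 min at room temperature. Beforehand, HCT116 cells (4000/well) received compound 5 h post-seeding, 217-fold diluted from DMSO, then incubated 16 h at 37C.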

[3] = biological target: Cellular tumor antigen p53 (Homo sapiens) (UniProt P04637); assay: TOX21_p53_BLA_p3_ratio: Tox21 HCT-116 p53 Agonism Beta-lactamase Assay, Ratio, Phase 3 (AID 2283596)
Summary of the method: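 HCT116 p53-bla cells (4000/well) given compound in DMSO (217-fold dilution) after 5 h, incubated 16 h at 37C. CCF4-AM substrate 2 h at room temperature; 460/530 nm emission ratio, gain fitted against DMSO.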

[4] = TOX21_p53_BLA_p4_viability: Viability Assessment in the Tox21 HCT-116 p53 Agonism Beta-lactamase Assay, Phase 4 (AID 2283597);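 also: hits lower the luminescence signal meaning cytotoxicity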
Summary of the method: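 Compound exposure of HCT116 cells lasts 16 h at 37C, 5% CO2, with DMSO stocks diluted 217-fold. Cellular ATP is then quantified by CellTiter-Glo luminescence after 30 min at room temperature.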

[5] = biological target: Cellular tumor antigen p53 (Homo sapiens) (UniProt P04637); assay: TOX21_p53_BLA_p5_ratio: Tox21 HCT-116 p53 Agonism Beta-lactamase Assay, Ratio, Phase 5 (AID 2283599)
Summary of the method: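 Beta-lactamase reporter ratio (blue 460 nm over green 530 nm, 405 nm excitation) after 2 h CCF4-AM loading, in HCT-116 cells exposed 16 h at 37 C to compounds pinned at 217-fold dilution. Increases relative to DMSO baseline scored.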

[6] = TOX21_p53_BLA_p5_viability: Viability Assessment in the Tox21 HCT-116 p53 Agonism Beta-lactamase Assay, Phase 5 (AID 2283600)
Summary of the method: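 Counter-readout for cytotoxicity: ATP-dependent luminescence from CellTiter-Glo, read in the beta-lactamase wells after 30 min at RT, following a 16 h compound exposure at 37C.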

[7] = biological target: Cellular tumor antigen p53 (Homo sapiens) (UniProt P04637); assay: TOX21_p53_BLA_p4_ratio: Tox21 HCT-116 p53 Agonism Beta-lactamase Assay, Ratio, Phase 4 (AID 2283601)
Summary of the method: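 Signal is the blue/green (460nm/530nm) ratio of cleaved versus uncleaved CCF4-AM substrate, read after 2 h substrate loading. Cells were HCT116 carrying the p53-responsive beta-lactamase reporter, dosed 16 h at 37C, 5% CO2; CellTiter-Glo measured in parallel.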

THRB (gene 7068) [8] = biological target: THRB (gene 7068) (UniProt P10828); assay: TOX21_TRB_BLA_Antagonist_Followup_ratio: Tox21 Thyroid Hormone Receptor beta Antagonism Beta-lactamase (BLA) Follow-Up Assay, Ratio (AID 2283958)
Chain of THRB (gene 7068) (P10828 whole entry, looked up, the tested form may be a part): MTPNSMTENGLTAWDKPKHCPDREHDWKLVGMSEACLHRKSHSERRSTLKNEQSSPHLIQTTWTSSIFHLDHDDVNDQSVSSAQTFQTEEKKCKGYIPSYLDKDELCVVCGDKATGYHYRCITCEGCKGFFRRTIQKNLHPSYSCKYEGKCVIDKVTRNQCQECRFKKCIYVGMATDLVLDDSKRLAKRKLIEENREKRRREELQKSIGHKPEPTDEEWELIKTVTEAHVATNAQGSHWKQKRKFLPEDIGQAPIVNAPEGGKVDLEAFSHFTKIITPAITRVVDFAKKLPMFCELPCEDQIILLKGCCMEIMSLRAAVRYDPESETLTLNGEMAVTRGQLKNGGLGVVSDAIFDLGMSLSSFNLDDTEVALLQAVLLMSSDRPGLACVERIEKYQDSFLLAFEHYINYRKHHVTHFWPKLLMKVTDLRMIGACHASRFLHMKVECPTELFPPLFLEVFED
Summary of the method: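 HEK293T cells with a GAL4-TRb LBD fusion and UAS-bla reporter, 3,000 cells/well in phenol red-free DMEM with 2% charcoal-stripped FBS. Exposed 18 h at 37C to 11 concentrations in triplicate; CCF4 460:530 nm ratio after 2 h, DMSO-referenced.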

THRB (gene 7068) [9] = biological target: THRB (gene 7068) (UniProt P10828); assay: TOX21_TRB_COA_Antagonist_Followup_ratio: Tox21 Thyroid Hormone Receptor beta Antagonism through Coactivator Recruitment Follow-Up Assay, Ratio (AID 2283967)
Summary of the method: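 Test compound was incubated with 5.0 nM GST-TRβ LBD in 0.10% BSA. Then 200 nM fluorescein-SRC-2 peptide and 2 nM terbium anti-GST antibody were added. TR-FRET (520:495 nm) was measured and normalized to DMSO and T3 controls.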

[10] = TOX21_TR_RXR_BLA_Antagonist_Followup_viability: Viability Assessment in the Tox21 Thyroid Hormone Receptor beta Retinoid X Receptor alpha (RXRa) Antagonism Beta-lactamase (BLA) Follow-Up Assay (AID 2283979)
Summary of the method: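 Follow-up compounds (11 concentrations, triplicate) were incubated 16 h at 37C/5% CO2 with HEK293T RXRa-bla cells seeded at 2,500/well in charcoal-stripped-serum medium. ATP content by CellTiter-Glo luminescence gave viability; curves fitted in both directions against DMSO.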

PGR (gene 5241) [11] = biological target: PGR (gene 5241) (UniProt P06401); assay: TOX21_PR_BLA_Followup_Agonist_ratio: Tox21 HEK293 Progesterone Receptor (PR) Agonism Beta-lactamase Follow-Up Assay, Ratio (AID 2283933)
Chain of PGR (gene 5241) (P06401 whole entry, looked up): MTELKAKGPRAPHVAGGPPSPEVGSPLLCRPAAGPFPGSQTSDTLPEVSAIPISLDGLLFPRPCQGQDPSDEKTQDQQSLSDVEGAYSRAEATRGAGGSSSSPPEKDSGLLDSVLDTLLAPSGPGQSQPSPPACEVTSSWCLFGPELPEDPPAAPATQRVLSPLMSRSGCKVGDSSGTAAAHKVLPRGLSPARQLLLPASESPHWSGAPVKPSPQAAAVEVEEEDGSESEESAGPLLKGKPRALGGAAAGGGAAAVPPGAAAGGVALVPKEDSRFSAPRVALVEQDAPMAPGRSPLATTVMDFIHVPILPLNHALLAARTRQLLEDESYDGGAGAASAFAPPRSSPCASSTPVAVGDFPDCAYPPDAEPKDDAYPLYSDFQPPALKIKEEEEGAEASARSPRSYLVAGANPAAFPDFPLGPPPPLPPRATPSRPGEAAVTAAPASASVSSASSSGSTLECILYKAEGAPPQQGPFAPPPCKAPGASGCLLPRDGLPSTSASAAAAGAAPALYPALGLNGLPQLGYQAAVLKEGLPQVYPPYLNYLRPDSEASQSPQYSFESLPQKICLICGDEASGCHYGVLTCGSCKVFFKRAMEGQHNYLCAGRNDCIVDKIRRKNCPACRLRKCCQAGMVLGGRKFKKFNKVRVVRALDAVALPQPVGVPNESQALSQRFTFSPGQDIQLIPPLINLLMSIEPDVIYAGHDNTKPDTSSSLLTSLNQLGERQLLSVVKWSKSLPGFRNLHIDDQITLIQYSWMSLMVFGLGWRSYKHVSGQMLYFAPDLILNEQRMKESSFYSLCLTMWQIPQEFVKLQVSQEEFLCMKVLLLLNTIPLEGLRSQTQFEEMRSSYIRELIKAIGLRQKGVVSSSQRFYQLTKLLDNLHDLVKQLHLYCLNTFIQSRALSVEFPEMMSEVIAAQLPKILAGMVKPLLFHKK
Summary of the method: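 PR-UAS-bla HEK293T cells in medium with 2% charcoal-stripped FBS were dosed after 6 h plating and incubated 16 h at 37C. LiveBLAzer FRET substrate was added for 2 h at room temperature. Cleaved/uncleaved substrate ratio fitted against DMSO; CellTiter-Glo viability run in the same wells.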

PGR (gene 5241) [12] = biological target: PGR (gene 5241) (UniProt P06401); assay: TOX21_PR_BLA_Followup_Antagonist_ratio: Tox21 HEK293 Progesterone Receptor (PR) Antagonism Beta-lactamase Follow-Up Assay, Ratio (AID 2283934)
Summary of the method: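 PR-UAS-bla HEK293T cells, 3,000/well in 2% charcoal-stripped FBS, given compound plus 1nM R5020 agonist for 16 hr at 37C. Beta-lactamase FRET substrate 2 hours, ratio cleaved/uncleaved fluorescence; viability by CellTiter-Glo in same wells.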

PGR (gene 5241) [13] = biological target: PGR (gene 5241) (UniProt P06401); assay: TOX21_PR_LUC_Followup_Agonist: Tox21 HEK293 Progesterone Receptor (PR) Agonism Luciferase Follow-Up Assay (AID 2283937; active = hit-call score of the fitted dose curve at least 0.9, where 1 is the maximum; inactive = score below 0.9)
Summary of the method: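 HEK293-PR-A-luc cells, conditioned 5 days in 10% charcoal-stripped FBS medium, seeded 3,000/well for 5 h, then compound-treated 16 h at 37C. ONE-Glo luminescence read after 30 min at room temperature; gain of signal versus DMSO.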

PGR (gene 5241) [14] = biological target: PGR (gene 5241) (UniProt P06401); assay: TOX21_PR_LUC_Followup_Antagonist: Tox21 HEK293 Progesterone Receptor (PR) Antagonism Luciferase Follow-Up Assay (AID 2283938);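 also: curve fitted upward as signal gain over DMSO baseline despite antagonist label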
Summary of the method: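 A follow-up to the PR bla screen using HEK293-PR-A-luc cells, multiplexed with cell viability to flag cytotoxicity. Reporter luminescence after 16 h compound exposure was analysed relative to DMSO.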

[15] = TOX21_PR_LUC_Followup_Agonist_viability: Viability Assessment in the Tox21 HEK293 Progesterone Receptor (PR) Agonism Luciferase Follow-Up Assay (AID 2283941);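 also: loss of signal means cytotoxicity so actives lower viability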
Summary of the method: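 HEK293-PR-A-luc cells, kept in 10% charcoal-stripped FBS medium, were treated with compounds for 16 h at 37C. Viability read as cellular ATP by luciferase-coupled luminescence; loss of signal indicates cytotoxicity.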

[16] = TOX21_TRB_BLA_Antagonist_Followup_viability: Viability Assessment in the Tox21 Thyroid Hormone Receptor beta Antagonism Beta-lactamase (BLA) Follow-Up Assay (AID 2283961)
Summary of the method: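 Cytotoxicity is measured in parallel with the antagonist-mode TRβ beta-lactamase screen, using ATP-coupled luciferase luminescence. Engineered HEK293T cells are treated for 18 h with 11-point compound series in triplicate.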

[17] = biological target: Retinoic acid receptor RXR-alpha (Homo sapiens) (UniProt P19793); assay: TOX21_TR_RXR_BLA_Antagonist_Followup_ratio: Tox21 Thyroid Hormone Receptor beta Retinoid X Receptor alpha (RXRa) Antagonism Beta-lactamase (BLA) Follow-Up Assay, Ratio (AID 2283972)
Chain of Retinoic acid receptor RXR-alpha (Homo sapiens) (P19793 whole entry, looked up, the tested form may be a part): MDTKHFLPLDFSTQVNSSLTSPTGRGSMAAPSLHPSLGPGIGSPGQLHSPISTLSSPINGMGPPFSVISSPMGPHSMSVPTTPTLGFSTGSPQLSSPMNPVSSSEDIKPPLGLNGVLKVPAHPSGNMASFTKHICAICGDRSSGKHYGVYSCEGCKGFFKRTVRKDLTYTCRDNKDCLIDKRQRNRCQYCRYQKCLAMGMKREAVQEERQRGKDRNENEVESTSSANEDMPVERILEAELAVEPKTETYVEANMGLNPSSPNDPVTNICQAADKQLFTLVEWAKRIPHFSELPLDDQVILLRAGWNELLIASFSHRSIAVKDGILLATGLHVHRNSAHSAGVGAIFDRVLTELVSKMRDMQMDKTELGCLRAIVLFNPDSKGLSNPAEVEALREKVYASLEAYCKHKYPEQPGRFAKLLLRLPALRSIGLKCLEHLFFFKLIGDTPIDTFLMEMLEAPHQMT
Summary of the method: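 Antagonist mode used GAL4 UAS-driven beta-lactamase in HEK293T cells expressing RXRa, treated for 16 h with compound concentration series. Activity was taken from the blue/green (460:530 nm) ratio of cleaved to uncleaved substrate.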

[18] = CCTE_Harrill_HTTr_Viability_MCF7: CCTE's 6-hour Cell Viability Assessment for the High-Throughput Transcriptomics (HTTr) Platform, in MCF-7 cells cultured in DMEM + 10% fetal bovine serum, Harrill Lab (AID 2284010; active = hit-call score of the fitted dose curve at least 0.9, where 1 is the maximum; inactive = score below 0.9)
Summary of the method: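 MCF-7 cells in DMEM + 10% FBS, 384-well, exposed 6 h to an eight-point dilution series. Membrane integrity scored by high-content imaging of propidium iodide exclusion; bidirectional fit versus DMSO.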

[19] = CCTE_Harrill_HTTr_Apoptosis_MCF7: CCTE's 6-hour Apoptosis Assessment for the High-Throughput Transcriptomics (HTTr) Platform, in MCF-7 cells cultured in DMEM + 10% fetal bovine serum, Harrill Lab (AID 2284011; active = hit-call score of the fitted dose curve at least 0.9, where 1 is the maximum; inactive = score below 0.9)
Summary of the method: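 Cells are dosed with test chemicals at eight concentrations and imaged 6 hours later for caspase-3/7 activity using a green fluorogenic detection reagent. Activity is fitted in both directions against DMSO controls.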

[20] = CCTE_Harrill_HTTr_CellCount_MCF7: CCTE's Cell Proliferation Assessment for the High-Throughput Transcriptomics (HTTr) Platform, Harrill Lab (AID 2284012);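 also: cells exposed to compound for six hours; intended direction is loss of nuclei count meaning fewer cells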
Summary of the method: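 MCF7 cells exposed 6 hours to an eight-point dilution series; Hoechst-stained nuclei counted by high-content imaging. Bidirectional curve fitting against DMSO baseline.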

Measured: AC50

Oc1ccc(Cl)c(Cl)c1Cl
inactive: [1] | [2] | [3] | [4] | [5] | [6] | [7]

CN=CNc1ccc(C)cc1C
inactive: [1] | [2] | [3] | [5] | [6] | [7]

C[C@]12CC[C@H]3[C@@H](CCC4=C(Cl)C(=O)CC[C@@]43C)[C@@H]1CC[C@@H]2O
inactive: [1] | [2] | [3] | [4] | [5] | [6] | [7] | THRB (gene 7068) [8] | THRB (gene 7068) [9] | [10]

BrCC(Br)(Br)Br
active: [1] 84.7 µM | [3] 13.1 µM
inactive: [2] | [4] | [5] | [6] | [7]

CCCN
inactive: [1] | [2] | [3] | [5] | [6] | [7]

Cc1cc(Cl)ccc1N=CN(C)C
inactive: [1] | [2] | [3] | [4] | [5] | [6] | [7]

CC[C@]1(O)CC[C@H]2[C@@H]3CCC4=CCCC[C@@H]4[C@H]3CC[C@@]21C
active: [1] 3.73 µM | [3] 3.62 µM | [5] 7.06 µM | [7] 7.04 µM | PGR (gene 5241) [11] 0.686 µM | PGR (gene 5241) [13] 0.0421 µM | THRB (gene 7068) [8] 11.6 µM | [17] 14.3 µM
not listed: [18] | [19] | [20]
inactive: all other assays above

COC1=CC=C2[C@H]3Cc4ccc(OC)c5c4[C@@]2(CCN3C)[C@H]1O5
inactive: [1] | [2] | [3] | [4] | [5] | [6] | [7]

CCCCCCI
inactive: [1] | [2] | [3] | [5] | [6] | [7]

CCC(=O)O[C@H]1[C@@H](N2CCCCC2)C[C@H]2[C@@H]3CC[C@H]4C[C@H](OC(C)=O)[C@@H](N5CCCCC5)C[C@]4(C)[C@H]3CC[C@@]21C
inactive: [1] | [2] | [3] | [6]

Clc1ccc(C(Cl)(Cl)Cl)cc1Cl
inactive: [1] | [2] | [4] | [5] | [6] | [7]

Cc1cccc(Cc2cnc[nH]2)c1C
inactive: [1] | [2] | [3] | [5] | [6] | [7]

CC(=O)OC1CN2CCC1CC2 (stereo not given)
inactive: [1] | [2] | [3] | [5] | [7]

CNN
inactive: [1] | [2] | [4] | [6]

COC(=O)C(Cl)C(=O)OC
inactive: [1] | [2] | [4] | [6] | [7]

CCCC1CCCCN1 (stereo not given)
inactive: [1] | [2] | [3] | [5] | [7]

Nc1n[nH]c(N)n1
inactive: [1] | [2] | [3] | [6]

O=C(Cl)c1ccccc1
inactive: [1] | [2] | [4] | [5] | [6] | [7]

C=CCc1cc(OC)c2c(c1)OCO2
inactive: [1] | [2] | [3] | [5] | [7]

Cc1cccc2sc3nncn3c12
inactive: [1] | [2] | [3] | [5] | [7] | [18] | [19] | [20]

CCCCC(CC)COC(=O)OOC(C)(C)C (stereo not given)
inactive: [1] | [2] | [3] | [5] | [7]

O=C(Cl)c1ccccc1F
inactive: [1] | [2] | [4] | [5] | [6]

Cc1ccc2ccccc2c1
inactive: [1] | [2] | [3] | [5] | [7]

CN(C)[C@H](Cc1ccccc1)c1ccccc1
inactive: [1] | [3] | [6]
active: [2] 37.9 µM

CC=CCC#N
inactive: [1] | [2] | [3] | [5] | [7]

C[N+](C)(C)CCOC(=O)C(O)(c1ccccc1)c1ccccc1
inactive: [1] | [2] | [4] | [6] | [7]

C[C@]12CC[C@H](OS(=O)(=O)O)CC1=CC[C@@H]1[C@@H]2CC[C@]2(C)C(=O)CC[C@@H]12
inactive: [1] | [2] | [3] | [5] | [6] | [7]

O=C(O)C(Br)CBr (stereo not given)
inactive: [1] | [2] | [3] | [5] | [7]

CC(C)Br
inactive: [1] | [2] | [4]

CC(N)Cc1ccc2c(c1)OCO2 (stereo not given)
inactive: [1] | [2] | [3] | [5] | [6] | [7]
